Experimental data published in PubChem BioAssay (NCI).
Compounds without any hit were thinned out: in the full panel of roughly 83,000, 20% have a hit.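 48-hour exposure, single concentration, 96-well plates; percent growth endpoint where 0 means no net growth. Active: below 10.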 Values without a mark were called inactive. The source made the active and inactive calls.

These molecules were tested on KM12 colon (assay: NCI-60 one-dose screen, 48 h (100 = growth as untreated, 0 = no growth, -100 = all killed)). Conditions: 10 µM.

| SMILES | growth |
| --- | --- |
| CCOC(=O)Nc1ccc2c(c1)C(=O)N(CCOC)c1ccccc1O2 | 23% |
| COc1ccc(Nc2ccnc(N3CCN(c4ccnc5cc(Cl)ccc45)CC3)n2)cc1 | 2.49% (active) |
| O=C(c1ccccc1)C(Nc1ccccc1)c1ccccc1 (stereo not drawn) | 93.4% |
| Cc1ccc(/C=C2\CN(Cc3cn(CCNc4ccnc5cc(Cl)ccc45)nn3)C/C(=C\c3ccc(C)cc3)C2=O)cc1 | -93.8% (active) |
| C[C@]12CC[C@H]3[C@@H](CC=C4C[C@@H](O)CC[C@@]43C)[C@@H]1CC[C@@H]2C(=O)C/C=N/O | 96.6% |
| Cc1ccccc1[P+](Cc1ccccc1)(c1ccccc1)c1ccccc1 | 8.7% (active) |
| COc1ccccc1Cn1cc2c(c1-c1ccccc1)CCc1cnoc1-2 | 29.5% |
| Clc1cc(Cl)c(OCCCCCCN2CCNCC2)c(Cl)c1 | 21.3% |
| Cc1c(C(=O)N[C@H](CO)Cc2ccccc2)[nH]c2ccc(Cl)cc2c1=O | 106% |
| CC(C)C(C)C(N)C(=O)O (stereo not drawn) | 103% |
| CCn1nc(-c2ccccn2)c2cccnc2c1=S | 72.8% |
| COc1cc(CSc2nc3ccc(Cl)cc3c(=O)n2Cc2ccccc2)cc(OC)c1OC | 23.7% |
| C[C@H](NC(=O)[C@@H]1CSSC[C@@H](NC(=O)Cc2nc3ccccc3cc2O)C(=O)NCC(=O)N1C)c1ccccc1 | 56% |
| CCOC(=O)[C@@H](Cc1ccccc1)NC(=O)c1[nH]c2ccc(Cl)cc2c(=O)c1C | 97% |
| O=C(Nc1cccc(Cl)c1)OCC(COC(=O)Nc1cccc(Cl)c1)(COC(=O)Nc1cccc(Cl)c1)[N+](=O)[O-] | 23.8% |
| O=C1/C(=C/c2ccc(O)cc2)Oc2ccc(Cl)cc21 | 101% |
| COc1cc(/C=C/C(=O)c2cc(-c3ccc(F)cc3)ccc2O)cc(OC)c1OC | 86% |
| COc1ccc(C(=O)n2nc(CC(=O)NCc3ccccc3)nc2N)cc1 | 116% |
| COc1cc(/C=C/C(=O)c2cc(-c3ccc(C(F)(F)F)cc3)ccc2O)cc(OC)c1OC | 69.2% |

| SMILES | growth |
| --- | --- |
| CN(C1c2ccccc2Oc2ccccc21)S(=O)(=O)c1cc(Cl)ccc1Cl | 42.8% |
| O=C1CC(c2cccc(-c3cccnc3)c2)=Nc2ccc(Br)cc2N1 | 49.4% |
| COc1ccc(-c2oncc2-c2cc(OC)c3c(c2)OCO3)cc1 | 31.3% |
| Cc1ccc([P+](Cc2ccc([N+](=O)[O-])cc2)(c2ccc(C)cc2)c2ccc(C)cc2)cc1 | 16% |
| COc1ccc(C2=NNC(c3sc(Cl)nc3Cl)C2)cc1 (stereo not drawn) | 79.5% |
| COc1ccccc1CNCCCN1C(=O)c2ccc3c4c(ccc(c24)C1=O)C(=O)N(CCCNCCNCCCN)C3=O | 15.4% |
| C[C@@H]1C(=O)N(C[C@H](Cc2ccccc2)NC(=O)OCc2ccccc2)[C@]1(Cc1ccccc1)C(=O)OCc1ccccc1 | 26.6% |
| Cc1cccc2c(Nc3ccc(NS(C)(=O)=O)cc3)c3ccc([N+](=O)[O-])cc3nc12 | -46.6% (active) |
| O=C(Cn1ccc(=O)[nH]c1=O)c1ccc([N+](=O)[O-])o1 | 83.9% |
| CC1(C)CCc2cc(-c3ccn(S(=O)(=O)c4ccc(Cl)cc4)n3)ccc2O1 | 77% |
| COc1cc(-c2nc(-c3nnc(-c4cccnc4)o3)c3ccccn23)cc(OC)c1OC | 100% |
| NCCNc1ccc2cc(-c3nc4ccccc4[nH]3)c(=O)oc2c1 | 99.8% |
| Nc1cc2c(cc1Cl)-c1ccc(Cl)cc1C2=O | 96.4% |
| C[n+]1c(/C=C/c2c[nH]c3ccccc23)ccc2ccccc21 | 38.9% |
| N#C/C(=C\N1C(=O)/C(=C/c2cccc([N+](=O)[O-])c2)SC1=S)c1nc2ccccc2s1 | 81.3% |
| COC(=O)C1(C(=O)OC)C2C(=O)C3C(C21)C3(C(=O)OC(C)(C)C)C(=O)OC(C)(C)C (stereo not drawn) | 112% |
| COc1ccc(/C(=C/c2cc(OC)c(OC)cc2[N+](=O)[O-])C(=O)O)cc1 | 121% |
| O=CNc1c(Cl)cc2c(c1Cl)Cc1cc([N+](=O)[O-])ccc1-2 | 25.6% |
| CCCCCC(CCC)COC(=O)c1ccc(OC)cc1 (stereo not drawn) | 109% |
